Results on 60 sequences are retold here after the OligoGym collection.

Holding throughout (assay): pooled miR-30 sensor sort-seq; sequence = guide strand
What all share (conditions): shRNA

For experiment [1], the target named is GPR20.
The target of experiment [2] is GPR3.
For experiment [3], the target named is GPR35.
Experiment [4] concerns the target GPR176.
The target of experiment [5] is GPR89B.
The target in experiment [6] is GPS1.
For experiment [7], the target named is GRHL3.
Experiment [8] deals with HBQ1.
In experiment [9] the target is HDHD2.
The target in experiment [10] is HES7.
For experiment [11], the target named is HERC3.
For experiment [12], the target named is HHATL.
The target in experiment [13] is HERC1.
For experiment [14], the target named is HEPH.
Note: reference of the scale not given here.

In [1], TTGGAGCTCCTGTGCATGCTGA registered a sensor-assay potency score (higher = more potent) of -0.983. In experiment [2], TAGGGATCTGAACAGAACCTTG registered a sensor-assay potency score (higher = more potent) of -1.54.

TGTAGTAGTAGCAGATGGCGTC: in experiment [3], the sensor-assay potency score (higher = more potent) came out at 0.146.

Take TAGACGATGGGGTCCATGCAGC: the sensor-assay potency score (higher = more potent) in experiment [1] was -0.856. For TTGGCCATGTAGTAGTAGCAGA, in [3], the sensor-assay potency score (higher = more potent) was -0.948. The sequence TTTGTGGGCCTTAGCACTGGGA showed a sensor-assay potency score (higher = more potent) in experiment [3] of -1.13. In experiment [2], TCTGAGTAGAACACTGACCACC registered a sensor-assay potency score (higher = more potent) of -0.825.

TTGATGGTGTAGATGACTGAGG came in with a sensor-assay potency score (higher = more potent) in experiment [1] of -1.03. For TATATGTGCATATATAATCTTT, the sensor-assay potency score (higher = more potent) in experiment [2] was -0.621. On the same count and under the same terms, for TAAATAGACACTGTCTTTGTAT the value was 0.00652.

Turning to TTGTCTGGATCAGCTCTTCTGG, the sensor-assay potency score (higher = more potent) in experiment [4] is -0.703. On to TTGTACAGAGAAAGGTAGCGGT, for which the sensor-assay potency score (higher = more potent) in [2] amounted to 0.0257. In [1], TGGTGTAGATGACTGAGGGTGT showed a sensor-assay potency score (higher = more potent) of -0.513.

Sequence TACCAGTAGATCGGTCACCACC had a sensor-assay potency score (higher = more potent) in experiment [1] of -1.53.

In the case of TTGGTTACTGCAAACACAGGGA, the sensor-assay potency score (higher = more potent) in [4] is 0.111.

In experiment [3], TTGCTGGTTATGTACAGGGCGC showed a sensor-assay potency score (higher = more potent) of -1.43. On the same count and under the same terms, for TTTTGTGGGCCTTAGCACTGGG the value was -0.0303. The sequence TAGTACACAGCGAAGCGCGTGG returned a sensor-assay potency score (higher = more potent) in experiment [1] of 0.127. TAGCAGATGGCGTCCAGGCAGC: the sensor-assay potency score (higher = more potent) in experiment [3] is -1.38. In the case of TAGGCGTAGAAGCCCAGCTTGA, in experiment [3], the sensor-assay potency score (higher = more potent) is -1.67. In experiment [1], TAGCGGTCCACGCAGATGCAGG had a sensor-assay potency score (higher = more potent) of -1.47. TTGGCATCTGAGAGCTTGCTGG: the sensor-assay potency score (higher = more potent) in [3] is -1.04. TTGGAAGAGGAACAGCAGCAGC displayed a sensor-assay potency score (higher = more potent) in experiment [2] of -1.16. On to TAGAAGCCCAGCTTGATCGCTG, for which, in [3], the sensor-assay potency score (higher = more potent) was 0.371. On to AAACACGCTGATGACCAGCAGG, for which the sensor-assay potency score (higher = more potent) in [1] is -1.04.

Regarding TTGTCTCTGAATAGTAGGTGAG, the sensor-assay potency score (higher = more potent) in experiment [2] is -1.17. ATGTAGTAGTAGCAGATGGCGT displayed a sensor-assay potency score (higher = more potent) in experiment [3] of -1.53. In experiment [4], TATGATGACCTTCTTCTTCTGG gave a sensor-assay potency score (higher = more potent) of 0.194. With TGCATGTTGAGGAAGTAACCGA, the sensor-assay potency score (higher = more potent) in experiment [1] is -0.614. In [3], TGGAGTTGAAATTGTGCCGGGT gave a sensor-assay potency score (higher = more potent) of 0.0323. For TAGACAGTGAAGGGCAACCAGC, in [2], the sensor-assay potency score (higher = more potent) is -1.54. In the case of TGACTAATCTCTCTGACTCTTT, the sensor-assay potency score (higher = more potent) in experiment [2] is -0.512. Sequence TTGCTGTTTCGGGTCTCTGAGA came in with a sensor-assay potency score (higher = more potent) in [4] of -1.55. TTGAACACGGTTGTGCGGCAAG: the sensor-assay potency score (higher = more potent) in experiment [4] was -0.817.

As for TAGAGCTGCAGCATGATGCCAA, the sensor-assay potency score (higher = more potent) in experiment [2] was -0.00504. Take TACCATAGACATCTCTTGCCCC: the sensor-assay potency score (higher = more potent) in experiment [5] came out at 0.0271.

On to TCAGCTACCATAGACATCTCTT, for which the sensor-assay potency score (higher = more potent) in [5] stood at 0.143. Consider AAGAACAACTTGAAGGAGCTGC, for which the sensor-assay potency score (higher = more potent) in [6] is 0.981. In the case of TTCTTCTTGAGCAAATCTGGGT, the sensor-assay potency score (higher = more potent) in experiment [7] was -0.605. In experiment [8], TTGCTGCCCAGCTTCTTCCACA returned a sensor-assay potency score (higher = more potent) of -1.27. For TAGACGCCGACGTTGCTGCCCA, the sensor-assay potency score (higher = more potent) in [8] is -0.72.

For the sequence TAACCTTTTAAGAGCTTCCTGT, the sensor-assay potency score (higher = more potent) in experiment [9] is -0.227.

Take TTTCTCAACCTTTCTAACAGGT: the sensor-assay potency score (higher = more potent) in experiment [9] stood at 0.329. AACCGGACAAGTAGCAGCTGGC: the sensor-assay potency score (higher = more potent) in [10] is -1.06.

TATCTGAACAACACCATTGATT gave a sensor-assay potency score (higher = more potent) in experiment [11] of -0.697. Still for that read-out and setting: for TAGCTTTCTCGGCAGATCGTGA the value was -0.772. In [12], TTGTACATGATGATGGCCCAGA yielded a sensor-assay potency score (higher = more potent) of -0.478. As for TTCTGCACTAGTCACATTGGTC, the sensor-assay potency score (higher = more potent) in experiment [13] is -0.675. For the sequence TTGAACTATATGCACACACATA, the sensor-assay potency score (higher = more potent) in experiment [11] was -1.08.

As for TTTACATTGAGTAACTTCTTGT, in [11], the sensor-assay potency score (higher = more potent) is -0.154.

Turning to AAGCGAAGCAGGCACTCGCGGA, the sensor-assay potency score (higher = more potent) in [10] was -1.48. Same read-out and setting: for TTGGGCGCCCCGTCTTGTCTGT the value was -1.06; for TATCTCCGCTTTCTCCAGCTTC, -1.2.

In experiment [14], TAGATGGTCTTCTTGTAGGTTC returned a sensor-assay potency score (higher = more potent) of -0.407.

Turning to TTTCTCCAGCTTCGGGTTCCGG, in experiment [10], the sensor-assay potency score (higher = more potent) was -1.22. Turning to TACTTTGCCACCACACACCTTT, the sensor-assay potency score (higher = more potent) in experiment [11] is 0.0362. As for TAACAGAATGGACATCTGCTGA, in experiment [13], the sensor-assay potency score (higher = more potent) was -0.647. Consider TAGTTGTCCATGTCGATTGAGC, for which, in experiment [13], the sensor-assay potency score (higher = more potent) was -0.739. For TTTCTGTAGTGAACATAGCAGT, in [13], the sensor-assay potency score (higher = more potent) was -0.617. In experiment [13], TTCATAGGCATACTGCTCCTGA gave a sensor-assay potency score (higher = more potent) of -0.419.
